# From PubChem BioAssay (Tox21)
# Inconclusive results are not listed. Where a call stands in place of a potency, no number is given. Values without a mark were called inactive. Activity calls are given as the source filed them. The call rests on the fitted dose curve; in most records, active means well fitted cell-killing curve with a large enough effect in the repeat runs; inconclusive means weak or mixed curves; inactive means no such curve, though single readings can be large or run the other way.
# Assay: qHTS assay to identify small molecule agonists of the peroxisome proliferator-activated receptor delta (PPARd) signaling pathway - cell viability counter screen (AID 743211); further: nearly all actives have a fitted effect of over 55% in size
# Conditions: PPARd-bla HEK293H viability, CellTiter-Glo luminescence, 17 h; series mostly up to 62.6 µM
# Text: U.S. Tox21 Program National Center for Advancing Translational Sciences [NCATS] NIH Chemical Genomics Center [NCGC] U.S. Environmental Protection Agency [EPA] National Institutes of Environmental Health Sciences [NIEHS] National Toxicology Program [NTP] U.S. Food and Drug Administration [FDA] Tox21 Assay Overview: The peroxisome proliferator-activated receptors (PPARs) are lipid-activated transcription factors of the nuclear receptor superfamily with three distinct subtypes namely PPAR alpha, PPAR delta (PPARd) and PPAR gamma. All these subtypes heterodimerizes with Retinoid X receptor (RXR) and have different physiological functions. […] To identify the compounds that activate PPAR-delta signaling, GeneBLAzer PPAR delta UAS-bla HEK293H cell line (Invitrogen, Carlsbad, CA, USA) containing a beta-lactamase reporter gene under the control of an Upstream Activator Sequence (UAS) was used to screen the Tox21 compound library. The cytotoxicity of the Tox21 compound library against the PPARd-bla cell line was tested in parallel by measuring the cell viability using CellTiter-Glo assay (Promega, Madison, WI) in the same wells.
# Tox21 Assay Protocol Summary: PPARd-bla cells were dispensed at 3000 cells/6uL/well in 1536-well black wall/clear bottom plates using a Multidrop Combi (Thermo Fisher Scientific, Waltham, MA) dispenser. After the assay plates were incubated at 37 C and 5% CO2 for 5 h, 23 nL of compounds dissolved in DMSO, positive controls or DMSO only was transferred to the assay plate by a Pintool station (Kalypsys, San Diego, CA). The assay plates were incubated at 37C for 17 h. After 1 uL of LiveBLAzerTM B/G FRET substrate was added using a Bioraptr Flying Reagent Dispenser (FRD) workstation (Beckman Coulter, Indianapolis, IN, USA), the plates were incubated at room temperature for 2 h, and fluorescence intensity was measured by an Envision plate reader (PerkinElmer, Shelton, CT). For cell viability readout that measures cytotoxicity, 3 ul/well of CellTiter-Glo reagent was added into the assay plates using a Bioraptr FRD. After 30 min incubation at room temperature, the luminescence intensity in the plates was measured using a ViewLux plate reader (PerkinElmer).
# Potency means the concentration at half of the fitted maximal effect.
SMILES,Potency,"activity change, negative = cytotoxicity"
CCCCC(CC)COC(=O)COc1ccc(Cl)cc1Cl (stereo not given),inactive,
OC(CN1CCC(Cc2ccc(F)cc2)CC1)c1ccc(Cl)cc1 (stereo not given),inactive,
CC(=O)NO,inactive,
C=C(C)C(=O)OCCO,inactive,
CCCCCCCCCCCc1ccccc1,inactive,
CC1=CC=C(C(C)C)CC1,inactive,
NCC(=O)CCC(=O)O,inactive,
COc1ccnc(CS(=O)c2nc3ccc(OC(F)F)cc3[nH]2)c1OC (stereo not given),inactive,
COc1cc2c(cc1OC)C(C(C(=O)N(CCc1ccc(OC)c(OC)c1OC)CCc1ccc(OC)c(OC)c1OC)c1ccccc1)=NCC2 (stereo not given),inactive,
CCO[C@H](Cc1ccc(OCCc2ccc(OS(C)(=O)=O)cc2)cc1)C(=O)O,inactive,
C=CCOC(=O)CCC1CCCCC1,inactive,
CN(C)c1ccc(/C=C/c2ccc([N+](=O)[O-])cc2)cc1,,-8.61% [at 5.95 µM]
CC(C)CC(=O)C1C(=O)c2ccccc2C1=O,inactive,
CC(C)(O)c1ccc(CNC(=O)c2cccnc2Oc2ccc(F)cc2)cc1,inactive,
CC(=O)[O][Al],inactive,
CCNc1cc(O)ccc1C,inactive,
OCCNCc1ccccc1,inactive,
CN(Cc1ccc(C(C)(C)C)cc1)Cc1cccc2ccccc12,29.8 µM (active),
CC(C)(C)OCC1CO1 (stereo not given),inactive,
C[C@@H](c1ncncc1F)C(O)(Cn1cncn1)c1ccc(F)cc1F (stereo not given in full),inactive,

SMILES,Potency,"activity change, negative = cytotoxicity"
CNCCCN1c2ccccc2CCc2ccccc21,26.6 µM (active),
OC(C#CCN1CCCC1)(c1ccccc1)c1ccccc1,inactive,
C=C1[C@H]2CC[C@@H]3[C@H]2C(C)(C)CCC[C@]13C,inactive,
Brc1c2ccccc2cc2ccccc12,inactive,
CCCC(=O)Nc1ccc(O)c(C(C)=O)c1,inactive,
O=C1c2ccccc2S(=O)(=O)N1CCCCN1CCN(c2ncccn2)CC1,inactive,
CCOC(=O)c1cccnc1,inactive,
CCc1c(C(=O)NN2CCCCC2)nn(-c2ccc(Cl)cc2Cl)c1-c1ccc(Br)cc1,12.3 µM (active),
CCOC(=O)C(F)(F)F,inactive,
Cc1ccccc1S(=O)(=O)O,inactive,
CCN(CC)CCNc1ccc(CNC=O)c2sc3ccc(OC)cc3c(=O)c12,30.9 µM (active),
O=C(O)C(S)C(S)C(=O)O (stereo not given),inactive,
C=CCOc1ccccc1OCC(O)CNC(C)C (stereo not given),inactive,
CNC(=O)CN(CCN(CCN(CC(=O)[O-])CC(=O)NC)CC(=O)[O-])CC(=O)[O-].O.[Gd+3],inactive,
CCOC(=O)C(=O)CCc1ccccc1,inactive,
Nc1cc(C(=O)O)c(O)c(S(=O)(=O)O)c1,inactive,
CCCCCCCCCOS(=O)(=O)O,inactive,
C[C@@H]1C[C@H]2O[C@@]3(O[C@@H]2C(C)(C)O)[C@H](O)[C@@]2(C)[C@@H]4CC[C@H]5C(C)(C)[C@@H](O[C@@H]6OC[C@@H](O)[C@H](O)[C@H]6O)CC[C@@]56C[C@@]46CC[C@]2(C)[C@@H]13,inactive,
C[C@@H]1C[C@H]2[C@@H]3CCC4=CC(=O)C=C[C@]4(C)[C@@]3(F)[C@@H](O)C[C@]2(C)[C@@]1(O)C(=O)COC(=O)c1ccncc1,inactive,
O=C(O)c1ccccc1Cl,inactive,
